Compounds with a hit are over-represented: about 3.3% of the library has one in this group of screens.
HTT promoter inh: HTT promoter inhibition; AID 1508623; Potency, µM (highest dose often 57.5 µM), for the others: at the top dose activity change, negative = inhibition, usual class: inhibitors; 48,000 compounds, 0.93% hits; HEK293 HTT promoter firefly luciferase reporter, 24 h; also: nearly all actives have a fitted effect of over 50% in size
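Firefly luciferase signal from promoter-reporter HEK293 cells was scaled between vehicle (0%) and zero RLU (-100%). Compounds were tested at final concentrations of up to 57.5 uM over 24 h at 37 degrees C. PTC124 at 50 uM final served as control inhibitor.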
PMP22 txn prim: PMP22 gene transcription modulation. AID 1508649. S16 Pmp22-F2sN Schwann cells, FLuc/NLuc coincidence luminescence, 24 h. Potency, µM (doses to about 57.5 µM), for the others: at the highest dose activity change, negative = inhibition, most hits filed as inhibitors. 43,000 compounds, 2% hits; active = clear falling dose curves in both reporters; inconclusive = both reporters move, but less clearly or upward; inactive = either reporter flat; the % is the NLuc reporter signal; also: % is scaled to controls: 0 for no effect and ±100 for the full control effect
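Schwann cells carrying the coincidence reporter were exposed to library compounds for 24 h at 37C, then lysed and read for FLuc and, after quenching, NLuc luminescence on a CCD imager.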
FH mod: Identification of activators of human fumarate hydratase by quantitative high-throughput screening; AID 1347055, 2019; FH coupled MDH/diaphorase resazurin fluorescence, 15 min; Potency, µM (doses to about 79.9 µM), for inactives: at the top dose activity change, negative = inhibition, usual class: inhibitors; 54,000 compounds, 0.22% hits; also: % is scaled to controls: 0 for no effect and ±100 for the full control effect; the screen sought activators but most active calls are inhibition curves; nearly all actives have a fitted effect of over 45% in size
Target sequence (P07954 whole entry, looked up): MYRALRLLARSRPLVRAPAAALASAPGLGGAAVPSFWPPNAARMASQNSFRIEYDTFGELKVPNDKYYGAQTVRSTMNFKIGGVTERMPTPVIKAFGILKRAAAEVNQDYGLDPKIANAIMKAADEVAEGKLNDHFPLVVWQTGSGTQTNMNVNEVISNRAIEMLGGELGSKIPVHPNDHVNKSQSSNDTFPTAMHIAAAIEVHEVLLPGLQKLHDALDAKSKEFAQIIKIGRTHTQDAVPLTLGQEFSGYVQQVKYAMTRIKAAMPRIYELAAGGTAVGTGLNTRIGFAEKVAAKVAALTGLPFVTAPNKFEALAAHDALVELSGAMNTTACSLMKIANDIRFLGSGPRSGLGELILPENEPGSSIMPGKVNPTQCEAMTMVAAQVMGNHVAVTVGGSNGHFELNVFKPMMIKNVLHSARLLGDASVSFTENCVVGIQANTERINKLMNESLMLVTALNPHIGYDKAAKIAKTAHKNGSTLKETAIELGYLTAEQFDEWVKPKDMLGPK
HTT-AS act: HTT-AS promoter activation. HEK293 HTT-AS promoter firefly luciferase reporter, 24 h; response scale: percent change from vehicle, -100% = no light. Potency, µM (highest dose often 57.5 µM), inactives show at the top dose activity change, positive = activation, actives largely listed as activators. 48,000 compounds, 0.24% hits. AID 1508624; also: nearly all actives have a fitted effect of over 55% in size
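HEK293 Fluc reporter, 2,500 cells/well, 24 h pre-culture; cpds up to 57.5 uM final, 24 h 37 degrees C; Dual-Glo, 10 min RT; normalized vehicle = 0%, zero RLU = -100%.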
mTORC1 inh: reduces mTORC1 signaling in Tsc2 and p53 null MEF cells | Potency, µM (highest dose often 38.3 µM), for inactives: top-dose activity change, negative = inhibition, hits mostly inhibitors | Tsc2-/- p53-/- MEF, phospho-rpS6 immunofluorescence/PI, 24 h | 44,000 compounds, 0.78% hits;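 also: plate controls were DMSO for no effect and rapamycin for full effect; nearly all actives have a fitted effect of over 50% in size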
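Readout is phospho-S6 Alexa 488 signal normalized to PI per well, reported as % active cells with thresholds set from rapamycin (7.5 nM) and DMSO controls. Cells: Tsc2-/-, p53-/- MEFs, 24 hrs compound at 37 C; PI cell number serves as viability.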
S16 F2sN tox: toxic to S16 Pmp22-F2sN Schwann cells. 43,000 compounds, 0.48% hits. Potency, µM (highest dose often 57.5 µM), inactives show at the highest dose activity change, negative = cytotoxicity, hits mostly cytotoxic. S16 Pmp22-F2sN Schwann cells (luciferase reporters placed in the Pmp22 gene) viability, CellTiter-Glo, 24 h; also: % is scaled to controls: 0 for no effect and ±100 for the full control effect; nearly all actives have a fitted effect of over 65% in size
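Seed 500-1,000 S16 Pmp22-F2sN cells per well in phenol-red-free DMEM with 10% heat-inactivated FBS; pin-add 23 nL compound; incubate 24 h at 37C; add CellTiter-Glo, wait 15 min protected from light; read luminescence.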
Starred values were filed as active, the others as inactive; ? = inconclusive; nt = no result given; [ ] = another dose, or the depositor's remark. Unless noted, calls follow the shape of the dose curve; as a rule, active = well fitted curve in the direction sought with a large enough effect; inconclusive = small, poorly fitted or top-dose-only effect, or another doubt; inactive = no such curve, though single readings can be large; an effect the other way counts as inactive or inconclusive. Potency is read from the fitted curve at half-maximal effect.

SMILES | HTT promoter inh | PMP22 txn prim | FH mod | HTT-AS act | mTORC1 inh | S16 F2sN tox
O=C(NCCSc1c(-c2ccc(Cl)cc2)[nH]c2ccccc12)c1ccc(S(=O)(=O)N2CCOCC2)cc1 | ? | -10.7% | -28.8% | -25.7% | -12.2% | ?
COC(=O)[C@@H](NC(=O)[C@H](CC(C)C)NC(=O)N(Cc1ccccc1)C[C@@H](O)[C@H](Cc1ccccc1)NC(=O)OC(C)(C)C)C(C)C | nt | nt | -9.7%[13.5 µM] | nt | nt | nt
CC(=O)Nc1cccc(-c2nc(-c3ccccc3)no2)c1 | 55.6% | -24.2% | -14.3% | 1.12µM* | 1.3% | -22.3%
COc1cc(-c2cc3n(C)c(C)c(CCC(=O)NC4CCCCC4)c(=O)n3n2)cc(OC)c1OC | -1.0% | 27.1% | 0.1% | -11.6% | -1.6% | 16.3%
CCOC(=O)c1ccc(Nc2nc3nonc3nc2Nc2cccc(C)c2C)cc1 | 2.24µM* | 10.6µM* | ? | -87.4% | -20.1% | ?
CCCN(CCC)S(=O)(=O)c1ccc(C(=O)Nc2cccc(-c3nc4ccccc4[nH]3)c2)cc1 | ? | 18.9µM* | -25.9% | -47.9% | -1.7% | ?
COc1ccc(NC(=O)CCn2c(=O)c3cccn3c3cccnc32)cc1Cl | 6.5% | -16.8% | 0.0% | -10.7% | -0.9% | 17.8%
CCN(CC)c1ccc(NS(=O)(=O)c2ccc(-c3cnc(C4CC4)o3)cc2)c(C)c1 | ? | ? | ? | -31.1% | 0.0% | 1.78µM*
CCN(CC)S(=O)(=O)c1ccc(NC(=O)CCc2c(C)nc3cc(-c4ccc(Cl)cc4)nn3c2C)cc1 | ? | 7.77µM* | ? | -89.0% | 11.7µM* | ?
O=C(Nc1ccc(F)c(F)c1)c1cc(S(=O)(=O)NC2CCCCCC2)ccc1F | 25.1µM* | ? | ? | -38.2% | 5.9% | -26.4%
COc1cc2nc(N3CCCC3)nc(NCCCCCN3CCCC3)c2cc1OC | nt | nt | 5.5% | nt | nt | nt
CCOC(=O)N1CCN(Cc2nc3cc(NC(=O)CC(C)C)ccc3n2C(C)C)CC1 | ? | ? | 11.8% | -41.9% | ? | -17.8%
CCN(CC)C(=O)CSc1nc(-c2ccc(C)cc2)nc2c1Cc1c(CO)cnc(C)c1O2 | -34.7% | ? | -22.5% | -28.4% | -0.6% | 10µM*
CCc1ccc(/C=C2/SC(=S)NC2=O)cc1 | nt | nt | 15.8µM* | nt | nt | nt
COc1cc(C(=O)NC(c2ccc(Cl)cc2)c2cc(Cl)c3cccnc3c2O)cc(OC)c1OC (centres undefined) | 5.01µM* | ? | -16.3% | -60.8% | -0.2% | 3.16µM*
CC(C)Sc1nc2sc3c(c2c(=O)n1-c1ccccc1)CCCC3 | -19.4% | ? | -1.4% | -19.4% | 3.6% | 14.0%
CSc1ccc(CCNC(=O)CCc2c(C)nc3cc(-c4ccccc4)nn3c2C)cc1 | 2µM* | -16.0% | 1.0% | -68.2% | -3.2% | -5.9%
CCCNC(=O)c1ccc(-n2c(-c3ccccc3)cc3c2CCC(C)C3)cc1 (centres undefined) | ? | ? | -9.3% | -56.6% | ? | 25.3%
CCOc1ccc(-c2cc(CCCC(=O)NCCc3cc(OC)c(OC)c(OC)c3)no2)cc1 | 15.8µM* | ? | -0.8% | -78.8% | 1.0% | ?
Cc1ccc(/C=C/c2onc(C)c2S(=O)(=O)N2CCC(C(=O)N3CCN(c4ccccc4F)CC3)CC2)cc1 | -9.3% | -16.9% | -33.6% | -15.9% | -4.4% | 9.4%
CCc1nnc(NC(=O)c2nc(S(=O)(=O)Cc3cccc(C)c3)ncc2Cl)s1 | ? | 9.46µM* | 16.7% | -86.4% | 11.7µM* | ?
CNC(=O)c1ccccc1Nc1nc(Nc2ccc3c(c2OC)CCCC(N2CCN(CCO)CC2)C3)ncc1Cl (centres undefined) | nt | nt | 1.8% | nt | nt | nt
CC1=C(C(=O)O[C@@H]2O[C@H](COC3OCC(O)C(O)C3O)[C@@H](O)[C@H](O)[C@H]2O)C(C)(C)CCC1 (some centres undefined) | nt | nt | -0.3%[53.3 µM] | nt | nt | nt
COc1ccc(CCNC(=O)c2c(C)nn(-c3ccc(F)cc3)c2-n2cccc2)cc1OC | 20µM* | ? | -9.0% | -34.3% | ? | -13.0%
CC(=O)Nc1cccc(NC(=O)CSc2nccn2Cc2ccco2)c1 | ? | -45.1% | -3.3% | -3.4% | -7.5% | -2.3%
SMILES | HTT promoter inh | PMP22 txn prim | FH mod | HTT-AS act | mTORC1 inh | S16 F2sN tox
COc1ccc(NC(=O)c2oc3ccccc3c2NC(=O)c2cccc(F)c2)c(OC)c1 | -9.9% | ? | -8.6% | -12.3% | 5.6% | 19.1%
CC(C)(C)c1ccc(C(=O)Nc2ccc3nc(SCC(=O)N4CCCC4)sc3c2)cc1 | 14.1µM* | ? | ? | -86.0% | -25.6% | ?
Cc1ccc(-c2nc3c(c(SCC(=O)N(C)c4ccccc4)n2)Cc2c(CO)cnc(C)c2O3)cc1 | ? | ? | -23.6% | -27.9% | -0.4% | ?
COc1cc(-c2nc3ncccn3c2Nc2ccc(C)cc2C)ccc1O | 6.5% | 5.1% | ? | -8.3% | 14.7µM* | ?
CC1CCN(c2nnc(-n3cccc3CNc3cccc(F)c3)s2)CC1 | 5.62µM* | ? | -17.4% | -71.1% | -3.9% | -4.4%
CN1CCN(CCNC(=O)c2cnn(-c3cccc(Cl)c3)c2C2CCN(C(=O)OC(C)(C)C)CC2)CC1 | -9.5% | -16.4% | 1.0% | -17.8% | 3.8% | 1.1%
Nc1nc(CC(=O)Nc2ccc(CCNCC(O)c3ccccc3)cc2)cs1 (centres undefined) | nt | nt | 27.0% | nt | nt | nt
CCOCC(=O)Nc1ccc(-c2cn3c(C)csc3n2)cc1 | 1.26µM* | ? | 0.0% | -80.2% | 0.0% | 1.3%
CC(=O)Nc1ccccc1-c1nc2ccccc2n(C(C)C(=O)Nc2cccc(C)c2C)c1=O (centres undefined) | -20.9% | -23.1% | -6.6% | -24.5% | -0.9% | 0.3%
Cc1c(Cl)cccc1NC(=O)Cn1cc(C(=O)C2CCCCC2)c2ccccc21 | ? | 10µM* | -22.5% | -82.3% | -22.8% | ?
CN1CCc2c(sc(NC(=O)CSc3ccccc3)c2-c2nc3ccccc3s2)C1 | -6.9% | ? | -21.0% | -9.0% | ? | 1.8%
COCCCn1c(=N)c(C(=O)NC2CCCC2)cc2c(=O)n3cc(C)ccc3nc21 | -0.3% | -4.5% | 0.6% | -4.7% | 0.3% | 4.9%

Screens deposited in PubChem BioAssay by National Center for Advancing Translational Sciences (NCATS).
